# Test results as given in PubChem BioAssay AID1626 (SRMLSC, 2009).
# The whole screen tested about 220,000 compounds, of which about 2,000 (0.91%) were called active. About 2% were inconclusive and are not listed. Only a sample is shown. Entries with a potency or affinity are not part of this list. Values without a mark were called inactive. No stated cut-off is given here; in the data, inconclusive means inhibition above about 80% without an active follow-up result; inactive means below that; test concentration not stated here.
# Assay: M. tuberculosis H37Rv growth inhibitors, H37Rv strain (AID 1626);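 further: bacteria incubated seven days before Alamar blue readout; 0% = bacteria only wells and 100% = bacteria with antibiotic wells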
# Details: active compounds read high, concentration not given here
row,Structure (SMILES),inhibition [%]
1,CCOC(=O)N1CCC(NC(=O)C2CCN(S(=O)(=O)c3ccc4c(c3)oc(=O)n4C)CC2)CC1,-3.61
2,Cc1ccc(OCCNC(=O)c2cc(C(=O)NCCOc3ccc(C)cc3)cc([N+](=O)[O-])c2)cc1,1.97
3,O=C1c2cc3ccccc3c(-c3ccccc3)c2C(=O)N1c1ccccn1,11.2
4,O=C(C1CCC(N2C(=O)C3CC=CCC3C2=O)CC1)N1CCCCC1 (centres undefined),0.53
5,COc1ccc2c(C#N)c3ccccn3c2c1,8.95
6,N#Cc1c2ccc(OCC(N)=O)cc2n2ccccc12,5.54
7,COc1ccccc1-c1coc2cc(OCC(=O)OCc3ccccc3)ccc2c1=O,8.31
8,CCOc1ccccc1Oc1coc2cc(OCC(=O)O)ccc2c1=O,1.18
9,CS(=O)(=O)Nc1ccccc1NS(C)(=O)=O,2.07
10,Cc1nnc(SCC(=O)NCc2ccc(Cl)cc2)[nH]c1=O,-5.88
11,CC(=O)c1cccc(NC(=O)CC2S/C(=N/N=C/c3ccccc3)NC2=O)c1 (centres undefined),5.53
12,O=C(CC(=O)c1ccccc1O)c1ccc(F)cc1,-0.45
13,Cc1ccc(C(=O)CC(=O)c2cccc(F)c2)c(O)c1,21
14,N=C1C(c2ccccc2)=C(O)CN1c1cccc(S(=O)(=O)Nc2cccc(C(F)(F)F)c2)c1,71.6
15,CCc1ccc(NC(=O)C(C)OC(=O)C2CCC(=O)N2)cc1 (centres undefined),-4.48
16,Cc1ccccc1NC(=S)NCCc1ccccn1,1.47
17,Cc1cc(C)cc(N(CC(=O)NCC2CCCO2)C(=O)CN2C(=O)COc3ccccc32)c1 (centres undefined),-1.08
18,COc1ccc(OCCOc2ccc(C)nc2[N+](=O)[O-])cc1,9.48
19,CCC(CO)NCc1ccc(Br)cc1 (centres undefined),2.11
20,CCC(CO)NCC#Cc1ccccc1 (centres undefined),-0.71
21,CCN1CCN(C(c2cc3cccc(C)c3[nH]c2=O)c2nnnn2Cc2ccccc2)CC1 (centres undefined),-2.17
22,O=[N+]([O-])C(=C1Nc2ccccc2N1)C(Cl)=C(Cl)Cl,0.64
23,Clc1cc2cccnc2c2ccccc12,-3.53
24,O=[N+]([O-])c1ccc(O)c2ncccc12,79
25,Oc1c(I)cc(I)c2cccnc12,76.2

row,Structure (SMILES),inhibition [%]
1,Cc1ccc([N+](=O)[O-])c2cccnc12,-9.13
2,O=[N+]([O-])c1cc(Cl)c2cccnc2c1O,3.31
3,O=[N+]([O-])c1cc(F)c2cccnc2c1O,-0.05
4,COC(=O)c1ccc(COc2cc([N+](=O)[O-])cc3cccnc23)cc1,-7.07
5,CCOC(=O)COc1cc([N+](=O)[O-])cc2cccnc12,3.26
6,CCOc1ccccc1CN1C(=O)c2ccccc2C1C(=O)NCC1CCCO1 (centres undefined),1.98
7,Cc1cc(C)n2c(Br)c(CN3CC4CC(C3)c3cccc(=O)n3C4)nc2n1 (centres undefined),9.25
8,Brc1ccccc1-c1cnco1,-1.43
9,Cc1cccc(OCC(=O)N2CCN(C(=O)c3ccco3)CC2)c1,-15.9
10,COc1ccc(-n2c(C)nc3c(cnn3-c3ccc(C)c(C)c3)c2=O)cc1,17.5
11,O=c1cc(CSc2n[nH]c(-c3ccncc3)n2)nc2sccn12,1.39
12,OCCN1CCN(Cc2cc(Cl)c3cccnc3c2O)CC1,-5.12
13,CCN(CC)C(=O)Oc1c(Cl)cc(Cl)c2cccnc12,4.99
14,CN(C)C(=O)Oc1c(Cl)cc(Cl)c2cccnc12,1.37
15,Oc1ccc(CN2CCc3ccccc3C2)c2cccnc12,1.81
16,CCOC(=O)CN1C(=O)S/C(=C/c2cc(C)n(C)c2C)C1=O,8.52
17,CC(NCCN(C)C)C(=O)C12CC3CC(CC(C3)C1)C2 (centres undefined),6.21
18,Cc1ccc(NCCC#N)cc1C,-1.15
19,CCn1c(SCC(=O)NCc2ccccc2)nnc1-c1ccccc1O,-6.19
20,CCOc1cc(/C=N/NC(=O)CSc2nncn2C)ccc1OCc1ccccc1,-1.69
21,CCOC(=O)c1[nH]ncc1CN1CCC(Cc2cccc(OC)c2)(C(=O)OCC)CC1,-9.77
22,O=C(OCC(=O)N1CCCc2ccccc21)c1cncc(Br)c1,-11.1
23,Cn1c(O)c(C(c2ccncc2)c2c(O)n(C)c(=S)n(C)c2=O)c(=O)n(C)c1=S,-3.3
24,O=C(O)Cc1cn(-c2ccccc2)nc1-c1ccccc1,3.9
